# Bioassay records as filed in PubChem BioAssay.
# This is a sample that favours compounds with a hit; in the whole collection about 11% have one here.
# PNC inhibitor: perinucleolar compartment assembly inhibition | PC3M PTB-GFP, PNC prevalence imaging, 16 h; hits give low values | activity change (PNC), negative = inhibition, % at 10 µM | 3.1% of 140,000 active;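 active means readout at or below -70, meaning at least 70% loss of cells showing the perinucleolar compartment, a nuclear body marking cancer cells; inconclusive means readout between -30 and a set limit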
#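 Read-out is percentage of cells bearing a perinucleolar compartment, from automated 20x imaging of fixed, Hoechst-stained PC3M PTB-GFP cells. Cells were seeded 4 h, then exposed 16 h to compound (23 nl of library stock) in duplicate plates.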
# ALDH1A1 inh: ALDH1A1 (human) enzyme inhibition; Purified ALDH1A1, NADH fluorescence, propionaldehyde substrate; P00352; 7.3% of 220,000 active; AID 1030; Potency, µM (top dose mostly 75.3 µM), most hits filed as inhibitors
# Target sequence (P00352 whole entry, looked up): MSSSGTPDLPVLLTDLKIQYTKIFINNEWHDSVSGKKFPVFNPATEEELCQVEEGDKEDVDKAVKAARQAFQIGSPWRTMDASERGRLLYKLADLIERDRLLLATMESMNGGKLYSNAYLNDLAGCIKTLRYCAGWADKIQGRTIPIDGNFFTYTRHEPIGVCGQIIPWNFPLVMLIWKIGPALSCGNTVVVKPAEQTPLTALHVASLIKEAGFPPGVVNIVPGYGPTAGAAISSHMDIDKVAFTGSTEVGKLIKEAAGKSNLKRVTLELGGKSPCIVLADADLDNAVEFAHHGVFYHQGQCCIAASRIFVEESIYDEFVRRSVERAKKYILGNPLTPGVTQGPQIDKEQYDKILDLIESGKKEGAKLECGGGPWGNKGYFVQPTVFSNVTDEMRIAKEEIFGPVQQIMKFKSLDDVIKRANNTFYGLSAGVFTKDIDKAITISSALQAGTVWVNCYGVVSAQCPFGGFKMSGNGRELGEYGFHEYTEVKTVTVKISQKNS
# HPGD inh: inhibitors of human 15-hydroxyprostaglandin dehydrogenase (HPGD); purified HPGD, NADH fluorescence kinetic, PGE2 substrate; Potency, µM, most hits filed as inhibitors; 4.3% of 150,000 active
#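 NADH formation kinetics: reaction with 30 uM PGE2 and 1 mM NAD+ (final), 20 nM enzyme, Tris-HCl pH 8 with Tween 20, after 15 min compound preincubation at room temperature. Fluorescence change, last versus first of five reads.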
# Numbers stand for hits; - = inactive; ? = inconclusive; . = no result given; [ ] = remark or other dose. Unless noted, the call rests on the fitted dose curve; in most records, active means well fitted inhibition curve with a large enough effect (not every such curve was filed as active); inconclusive means small, poorly fitted or top-dose-only effect, or another doubt; inactive means no such curve, though single readings can be large or run the other way.
SMILES,PNC inhibitor,ALDH1A1 inh,HPGD inh
CCN(CC(=O)NC1CCCC1)S(=O)(=O)c1ccc(C)cc1,?,-,-
CC(C)(C)c1ccc(/C=C/C(=O)Nc2ccc3c(c2)OCCO3)cc1,.,-,-
COc1cccc(C2NC(=S)NC3=C2CCc2ccccc23)c1 (centres undefined),-,0.224µM,.
Cc1cc(C)nc(N2CCCC(C(=O)Nc3nnc(C(C)C)s3)C2)n1 (centres undefined),-100,-,-
C[C@H](NC(=O)c1ccc(Cl)cc1)C(=O)NCCc1ccc(S(N)(=O)=O)cc1,.,-,.
COc1ccccc1/C=C\C(=O)OC[C@@H]1CCCN2CCCC[C@H]12,.,?,-
O=C1CCCN1c1ccc(S(=O)(=O)Oc2cccc(Cl)c2)cc1[N+](=O)[O-],-106.0,-,-
CC(C)(C)NC(=O)NC(=O)COC(=O)c1cc[n+]([O-])cc1,.,-,.
N#CCCCSC1=C(C#N)C(c2ccccc2Cl)CC(=O)N1 (centres undefined),-,?,-
COc1cccc(CCc2nnc(CCC(=O)NC(C)c3c(C)nn(C)c3C)o2)c1 (centres undefined),.,-,.
Cc1ccccc1OCCN1C(=O)C(=O)c2cccc(C)c21,-,0.22µM,-
O=C(/C=C/Nc1ccccc1F)c1cccs1,-,?,-
CN(C)C(=O)CSc1nnc(Cc2ccc([N+](=O)[O-])cc2)o1,-,-,-
CNC(=S)N/N=C/c1cn(CCOc2ccc(OC)cc2)c2ccccc12,?,-,-
O=S(=O)(Nc1ccc(N=Nc2ccc(O)c3ccccc23)cc1)c1ccccc1,?,-,32µM
C=CCC(CC=C)(NC(=O)c1ccccc1C(=O)O)c1ccccc1,-,-,-
CC(C)CC(=O)N1CCN(S(=O)(=O)c2ccc(F)cc2)CC1,-119,?,-
CNc1ccccc1C(C)(C)c1cc(-c2ccco2)n[nH]1,-,7.9µM,-
COc1ccc(N(CC(=O)NN=C2CCCC2)S(=O)(=O)c2ccccc2)cc1,-,-,-
Cc1ccc(S(=O)(=O)N2CCN(C(=O)Cc3ccc4c(c3)OCCO4)CC2)cc1C,-,?,-
CCn1c2ccccc2c2cc(/C=N/n3cnnc3)ccc21,-,?,?
CCOC(=O)c1ccc(NC(=O)N2CCN(C(=O)C3CCCO3)CC2)cc1 (centres undefined),.,-,.
CC(C)[C@H](NC(=O)c1cccc(S(=O)(=O)N2CCOCC2)c1)C(=O)Nc1nc2ccccc2s1,?,-,-
CCC1(C)Cc2c(C#N)c(N)sc(=S)c2CO1 (centres undefined),-,10µM,28µM
OCCC1CN(Cc2ccccc2-c2ccco2)CCN1C1CCCC1 (centres undefined),.,-,.
SMILES,PNC inhibitor,ALDH1A1 inh,HPGD inh
O=C(c1cc2cc(Cl)ccc2oc1=O)N1CCCC1,-,-,-
CC(C)c1cccc(C(C)C)c1NC(=O)Cn1c(=O)cnc2ccccc21,?,-,-
Cc1ccccc1/C(N)=N/OC(=O)N1c2ccccc2Sc2ccccc21,-,-,17.8µM
COc1cc(CCC(=O)OCC(=O)Nc2ccccc2C(C)C)cc(OC)c1OC,-111,-,-
COc1ccccc1N/C=C/c1onc(C)c1[N+](=O)[O-],.,-,.
CCn1c2ccccc2c2nnc(SCC(=O)N(C)C3CCS(=O)(=O)C3)nc21 (centres undefined),-,?,-
O=C(CSc1nc(C2CC2)nc2ccccc12)N1CCc2ccccc2C1,-,-,-
CCOc1ccccc1NC(=O)CN(c1cc(C)cc(C)c1)S(=O)(=O)c1c(C)noc1C,-,?,-
COCCCNC(=S)N1CCC(NC(=O)Nc2ccc(C)cc2)CC1,.,-,.
CCN=c1scc(C)n1/N=C/c1ccsc1,-,-,-
O=C(O)c1ccc(N2CC3CC(C2)c2cccc(=O)n2C3)c(NC(=S)Nc2ccc(Cl)cc2Cl)c1 (centres undefined),.,15.8µM,.
COCC(=O)N1CCC2(CC1)CN(c1ccncc1)C2,.,-,-
CC(C)Oc1ccc(N2CC(C(=O)NC3=NCCS3)CC2=O)cc1 (centres undefined),.,-,.
CCOC(=O)N1C(=O)C2(CCCCC2)N(c2ccccc2Cl)C1=S,-,-,-
C/[N+]([O-])=C\CC(=O)c1ccc(-c2ccccc2)cc1,.,28.2µM,.
Cn1c(=O)n(C)c2cc(S(=O)(=O)N3CCN(c4ccccc4)CC3)ccc21,.,-,.
CSc1cc(-c2ccc(Cl)cc2)c(C(=O)N2CCCC2)s1,-,?,-
Cc1ccc(-c2nn(-c3ccccc3)cc2C=C2C(=O)CC(C)(C)CC2=O)cc1,-,-,-
O=C(Cn1cccc1)NCc1cccs1,-,-,20µM
S=c1[nH]nc(C2CCCCC2)n1/N=C/c1cccs1,-,22µM,13µM
O=C(CCN1C(=O)C2C3C=CC(C3)C2C1=O)N1CC(=O)N(CCc2ccccc2)C(=O)C1 (centres undefined),-,?,-
CCOC(=O)c1sc(NC(=O)C2CC=CCC2C(=O)O)nc1C (centres undefined),-,0.126µM,-
Cc1cc(C(=O)NCc2ccccc2F)cs1,?,-,16µM
CC(=O)[C@@H]1[C@@H](C(=O)c2ccc(C)cc2)[C@]2(C(=O)Nc3ccccc32)[C@H]2C=Cc3cc(F)ccc3N12,-,?,-
CCN(C(=S)Nc1ccccc1F)C1CCCCC1,-,-,-
SMILES,PNC inhibitor,ALDH1A1 inh,HPGD inh
O=C(COn1nnc2ccc(C(F)(F)F)cc21)Nc1c(Cl)cccc1Cl,?,-,-
COc1ccc(C/C(C)=N/NC(=O)c2ccc(Cl)cc2)cc1,.,7.1µM,.
COc1cc2c(cc1OC)C(c1cccc(OC)c1OC)CC(=O)N2 (centres undefined),?,-,-
CN(C)c1ccc(/C=N/NC(=O)c2cccc(C(=O)N/N=C/c3ccc(N(C)C)cc3)n2)cc1,.,-,.
Cc1c(N2C(=O)/C(=C\C3CC=CCC3)SC2=S)c(=O)n(-c2ccccc2)n1C (centres undefined),.,1.26µM,.
O=C(CN1CCN(C(c2ccccc2)c2ccccc2)CC1)N1CCOCC1,-,-,-
CCOC(=O)c1cc(C)sc1NC(=S)Nc1ccccc1,-,?,-
O=C(COc1c(Br)cc(Br)c2cccnc12)N1CCc2ccccc2C1,-,11.2µM,17.8µM
S=C(Nc1ccccc1Cl)N1CCOCC1,-,-,-
O=C(CCc1nc2ccccc2c(=O)[nH]1)OCCOc1ccc(Cl)cc1,.,-,.
CCOCCCNCC(=O)NCC1CCCCC1,.,-,.
COC(=O)c1ccc(-c2ccc(C(c3c(C)[nH][nH]c3=O)c3c(C)[nH][nH]c3=O)o2)cc1,.,3.5µM,.
C[C@H]1Cc2c(-c3ccccc3)nc3c(c2CO1)CN(C(=O)c1cccnc1)CC3,.,-[13.5 µM],-
Cn1c(=O)cnc2cnc(Nc3ccccc3)nc21,.,-,-
C=C1C[C@@]23CC4C5[C@@]6(C)C[C@H](O)C[C@@]57C2[C@H](O)[C@@H]1[C@H](O)[C@H]3[C@H]7N4C6,.,-,-
COc1cc(/C=C/C(=O)Nc2cc(S(=O)(=O)N3CCOCC3)ccc2N2CCCC2)cc(OC)c1OC,.,11µM,.
O=C(COc1ccccc1)Nc1cccc(-c2nnc(-c3ccccc3)o2)c1,-,-,4.47µM
CCOC(=O)O[C@]1(C(=O)COC(=O)CC)CC[C@@H]2[C@@H]3CCC4=CC(=O)C=C[C@@]4(C)[C@H]3[C@H](O)C[C@]21C,.,-,-
CC(=O)Nc1ccccc1C(=O)C(=O)Nc1ccc(C(=O)NCC2CCCO2)cc1 (centres undefined),.,-,.
CCC(C)/C(C)=N/NC(=O)CNS(=O)(=O)c1ccc([N+](=O)[O-])cc1 (centres undefined),.,-,.
O=C(CCCN1CCC(c2ccccc2)C1)c1ccc2c(c1)OCCO2 (centres undefined),-,-,-
CCOC(=O)c1c(C)oc2c1c(C=NC1CCS(=O)(=O)C1)c(O)c1ccccc12 (centres undefined),-,-,-
COc1cccc(C(=O)N2C(C(=O)O)CSC2c2ccccc2Cl)c1 (centres undefined),-,-,-
